Shown are actives, neighbours in structure and some others; about 27% of the full set was active somewhere.
CYP2C19 inh = blocks human cytochrome P450 2C19; CYP2C19 Supersomes, luciferin-H EGE luminescence, 30 min; 96,000 compounds, 21% hits; AID 778; inhibition, % at 5 µM;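 active = CYP2C19 inhibition above a set limit at 5 µM in the primary screen, cut at about 50% in these data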;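 note: plate controls were negative control wells for no effect and 2.5 mM tranylcypromine positive control for full effect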
CYP2C9 inh = inhibitors of human CYP2C9; 96,000 compounds, 20% hits; CYP2C9 Supersomes, luciferin-H conversion, luminescence; P11712; inhibition, % at 5 µM; AID 777;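 active = blocking of liver enzyme CYP2C9 beyond about 50% at 5 µM, limit read from the data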
EphB4 ephrin blk = antagonists of human EphB4-ephrin-B2 interaction; P54760; EphB4 LBD / TNYL-RAW-Alexa532 peptide, fluorescence polarization; inhibition, % at 7 µM; 97,000 compounds, 0.15% hits;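 active = inhibition above the screen-wide mean inhibition plus 3 SD, cut at about 15% in these data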;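 note: 0% = DMSO wells and 100% = excess unlabeled TNYL-RAW peptide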
Target sequence (P54760 whole entry, looked up, the tested form may be a part): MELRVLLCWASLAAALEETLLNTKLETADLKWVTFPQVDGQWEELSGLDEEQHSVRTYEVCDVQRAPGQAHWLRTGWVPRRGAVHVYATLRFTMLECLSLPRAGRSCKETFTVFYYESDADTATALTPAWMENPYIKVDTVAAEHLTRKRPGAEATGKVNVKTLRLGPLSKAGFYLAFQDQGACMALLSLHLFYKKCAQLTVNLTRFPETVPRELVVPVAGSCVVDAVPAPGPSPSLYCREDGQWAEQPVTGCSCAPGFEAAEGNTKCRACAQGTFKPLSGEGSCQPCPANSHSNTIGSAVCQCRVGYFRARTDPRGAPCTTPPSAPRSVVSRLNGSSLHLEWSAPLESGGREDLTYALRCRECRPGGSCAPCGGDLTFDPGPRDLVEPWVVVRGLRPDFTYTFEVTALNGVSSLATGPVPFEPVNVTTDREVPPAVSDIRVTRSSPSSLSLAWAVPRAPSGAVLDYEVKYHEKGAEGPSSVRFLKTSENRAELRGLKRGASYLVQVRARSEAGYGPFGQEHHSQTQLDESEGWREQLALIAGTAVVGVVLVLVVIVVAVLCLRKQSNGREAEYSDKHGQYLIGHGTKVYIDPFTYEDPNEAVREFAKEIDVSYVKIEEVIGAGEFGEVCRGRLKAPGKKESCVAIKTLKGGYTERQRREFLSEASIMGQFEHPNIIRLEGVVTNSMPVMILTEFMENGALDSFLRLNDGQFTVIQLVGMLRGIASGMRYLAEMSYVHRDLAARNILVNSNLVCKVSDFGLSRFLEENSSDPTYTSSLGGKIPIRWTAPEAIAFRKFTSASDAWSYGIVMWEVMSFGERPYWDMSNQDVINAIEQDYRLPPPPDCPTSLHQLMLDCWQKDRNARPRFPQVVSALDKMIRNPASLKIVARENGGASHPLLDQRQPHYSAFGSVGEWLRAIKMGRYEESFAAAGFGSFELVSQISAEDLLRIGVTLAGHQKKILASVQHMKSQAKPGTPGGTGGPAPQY
CYP2C9 activ = CYP2C9 (human) activation | activation factor at 5 µM | recombinant CYP2C9, luciferin-H conversion, luminescence; active compounds read high; factor 1 = untreated enzyme, 0 = blocked | P11712 | 96,000 compounds, 1.4% hits;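 active = activation factor of 2 or more for CYP2C9 at a 5 µM dose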;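 note: 0 = sulfaphenazole-blocked wells and 1 = vehicle-only wells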
CYP2C19 act = cytochrome P450 2C19 (human) activation; AID 1025; activation factor at 5 µM; recombinant CYP2C19, luciferin-H EGE luminescence; active compounds read high; 0 = fully inhibited enzyme, 1 = untreated enzyme; P33261; 96,000 tested, under 10 active;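 active = activation factor of at least 2 at 5 µM in the primary screen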;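 note: 0 = wells with 2.5 mM tranylcypromine and 1 = vehicle-only wells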
* hit, by the source's call.

How did O=C(CSCc1cnn(-c2ccccc2)c1-n1cccc1)NCc1cccs1 do in these assays?
CYP2C19 inh: 53*; CYP2C9 inh: 81*; EphB4 ephrin blk: 1; CYP2C9 activ: 0.2; CYP2C19 act: 0.5

How did O=C1c2ccccc2C(=O)N1OCCOCCOCCON1C(=O)c2ccccc2C1=O do in these assays?
CYP2C19 inh: -5; CYP2C9 inh: -5; EphB4 ephrin blk: 0; CYP2C9 activ: 1.1; CYP2C19 act: 1

Results for O=C(C1CCCN(S(=O)(=O)c2cccc3nsnc23)C1)N1CC=C(c2ccccc2)CC1 (stereo not given) ?
CYP2C19 inh: 64*; CYP2C9 inh: 69*; EphB4 ephrin blk: -4; CYP2C9 activ: 0.3; CYP2C19 act: 0.4

What do the screens show for `O=C(NC1CCCCCC1)c1c(O)c2cccc3c2n(c1=O)CCC3`?
CYP2C19 inh: 1; CYP2C9 inh: -6; CYP2C9 activ: 1.1; CYP2C19 act: 1

How did Cc1nn(CCC(=O)NNC(=S)Nc2ccc(Cl)cc2)c(C)c1[N+](=O)[O-] do in these assays?
EphB4 ephrin blk: -2

What do the screens show for `CO/N=C/NC(=O)Cc1cn(-c2ncc(C(F)(F)F)cc2Cl)c2ccccc12`?
CYP2C19 inh: 7; CYP2C9 inh: 43; EphB4 ephrin blk: 2; CYP2C9 activ: 0.6; CYP2C19 act: 0.9

How did COCC(C)n1c(C)cc(C(=O)CSc2nnc(N)s2)c1C (stereo not given) do in these assays?
CYP2C19 inh: 1; CYP2C9 inh: 7; EphB4 ephrin blk: 2; CYP2C9 activ: 0.9; CYP2C19 act: 1

Results for FC(F)Sc1ccc(NC(=S)NC2CCCCC2)cc1 ?
CYP2C19 inh: 75*; CYP2C9 inh: -143; EphB4 ephrin blk: 2; CYP2C9 activ: 2.4*; CYP2C19 act: 0.2

How did O=C(O)c1c2c(nc3ccc(S(=O)(=O)N4CCC(C(=O)NC5CCCC5)CC4)cc13)CCCCC2 do in these assays?
CYP2C19 inh: 22; CYP2C9 inh: 52*; CYP2C9 activ: 0.5; CYP2C19 act: 0.8

Results for O=C(Nc1ccc(Cl)c(Cl)c1)C1CC(=O)N(c2ccc(Br)cc2)C1 (stereo not given) ?
EphB4 ephrin blk: 8

How did CCn1c(SCC(=O)Nc2nc3ccc(OC)cc3s2)nc2c1c(=O)n(C)c(=O)n2C do in these assays?
CYP2C19 inh: 28; CYP2C9 inh: 62*; CYP2C9 activ: 0.4; CYP2C19 act: 0.7

Results for CCCCNC(=O)c1onc(CSc2ccc(Cl)cc2)c1C(=O)O ?
CYP2C19 inh: 16; CYP2C9 inh: 86*; EphB4 ephrin blk: 1; CYP2C9 activ: 0.1; CYP2C19 act: 0.8

How did COc1cc(S(=O)(=O)N2CCCC3(CCCCC3)C2)ccc1-n1cnnn1 do in these assays?
CYP2C19 inh: 39; CYP2C9 inh: -4; EphB4 ephrin blk: 2; CYP2C9 activ: 1; CYP2C19 act: 0.6

Results for Cc1[nH]c(=O)[nH]c(=O)c1S(=O)(=O)N1CCCC(C(=O)N2CCN(c3ccccc3Cl)CC2)C1 (stereo not given) ?
CYP2C19 inh: 9; CYP2C9 inh: 10; EphB4 ephrin blk: 2; CYP2C9 activ: 0.9; CYP2C19 act: 0.9

What do the screens show for `Nc1nnc(-c2ccccc2)c(-c2ccccc2)n1`?
CYP2C19 inh: 16; CYP2C9 inh: 1; EphB4 ephrin blk: 3; CYP2C9 activ: 1; CYP2C19 act: 0.8

What do the screens show for `Cc1ccc2cc(CN(Cc3cccs3)Cc3nnnn3C(C)(C)C)c3nnnn3c2c1`?
CYP2C19 inh: 12; CYP2C9 inh: 0; CYP2C9 activ: 1; CYP2C19 act: 0.9

What do the screens show for `COc1ccc(-c2noc(CCCC(=O)O)n2)cc1`?
CYP2C19 inh: 4; CYP2C9 inh: -7; CYP2C9 activ: 1.1; CYP2C19 act: 1

What do the screens show for `O=C(C1CCN(c2nnc(-n3cccc3)s2)CC1)N1CCN(c2cccc(C(F)(F)F)c2)CC1`?
CYP2C19 inh: 52*; CYP2C9 inh: 55*; EphB4 ephrin blk: 5; CYP2C9 activ: 0.5; CYP2C19 act: 0.5

Results for C=C(C)Cn1c(=S)[nH]c2ccccc2c1=O ?
CYP2C19 inh: 34; CYP2C9 inh: -2; EphB4 ephrin blk: 1; CYP2C9 activ: 1; CYP2C19 act: 0.7

What do the screens show for `S=c1[nH]nc(-c2ccncc2)n1Cc1ccccc1`?
CYP2C19 inh: -6; CYP2C9 inh: 31; EphB4 ephrin blk: 7; CYP2C9 activ: 0.7; CYP2C19 act: 1.1

How did Cc1cccc(C)c1NC(=O)C(C)c1ccc(-c2ccccc2)c(F)c1 (stereo not given) do in these assays?
CYP2C19 inh: 5; CYP2C9 inh: 82*; EphB4 ephrin blk: 1; CYP2C9 activ: 0.2; CYP2C19 act: 0.9

What do the screens show for `COC(=O)/C(=C(/F)SCC(C)=O)C(F)(F)F`?
CYP2C19 inh: 7; CYP2C9 inh: 69*; EphB4 ephrin blk: -4; CYP2C9 activ: 0.3; CYP2C19 act: 0.9

What do the screens show for `Cc1cccn2cc(CNC(=O)C3CCCCC3)nc12`?
EphB4 ephrin blk: -11

Results for Cc1ccc(N=Nc2c(N)n(-c3ccccc3)[nH]c2=O)cc1 ?
CYP2C19 inh: 0; CYP2C9 inh: 17; EphB4 ephrin blk: -3; CYP2C9 activ: 0.8; CYP2C19 act: 1

Results for C/C(=N\OC(=O)c1ccc(C)cc1)c1sc(C)nc1C ?
CYP2C19 inh: 0; CYP2C9 inh: -13; EphB4 ephrin blk: 5; CYP2C9 activ: 1.1; CYP2C19 act: 1

Results for CCn1c(SCC#N)nc2c(c1=O)C1(CCCC1)Cc1ccccc1-2 ?
CYP2C19 inh: 60*; CYP2C9 inh: 89*; EphB4 ephrin blk: -12; CYP2C9 activ: 0.1; CYP2C19 act: 0.4

How did O=C1NCCN1Cc1cccc(Cl)c1 do in these assays?
EphB4 ephrin blk: -4

How did O=C(c1ccco1)n1c(=S)nc2ccccn21 do in these assays?
CYP2C19 inh: 72*; CYP2C9 inh: 28; EphB4 ephrin blk: -4; CYP2C9 activ: 0.7; CYP2C19 act: 0.3

What do the screens show for `CCOC(=O)C1CCN(C(=O)COc2ccc(Cl)cc2)CC1`?
CYP2C19 inh: 44; CYP2C9 inh: 9; EphB4 ephrin blk: 4; CYP2C9 activ: 0.9; CYP2C19 act: 0.6

Results for CCOC(=O)COc1cc2c(C(=O)OCC)c(C)oc2cc1Br ?
CYP2C19 inh: 30; CYP2C9 inh: -1; EphB4 ephrin blk: -4; CYP2C9 activ: 1; CYP2C19 act: 0.7

How did O=C(COc1ccccc1Cl)N1CCN(c2ccc(F)cc2)CC1 do in these assays?
CYP2C19 inh: 82*; CYP2C9 inh: -29; EphB4 ephrin blk: 3; CYP2C9 activ: 1.3; CYP2C19 act: 0.2

Results for O=S(=O)(c1ccc(Br)s1)N1CCc2ccccc2C1 ?
EphB4 ephrin blk: 0

What do the screens show for `O=S(=O)(c1ccccc1)N(Cc1nc(-c2ccccc2)no1)C1CCCCC1`?
CYP2C19 inh: 50*; CYP2C9 inh: 93*; EphB4 ephrin blk: 3; CYP2C9 activ: 0.1; CYP2C19 act: 0.5
